Results: PubChem BioAssay AID2284102 (EPA ToxCast)
Results filed as inconclusive are left out. Active and inactive are the calls of the source. The calls were made as follows: active = hit-call score of the fitted dose curve at least 0.9, where 1 is the maximum; inconclusive = response in the unintended direction; inactive = score below 0.9.

The compounds below were run against Tyrosine-protein kinase Lyn (Homo sapiens) (UniProt P07948) (assay: ERF_FR_ENZ_hLYN: Eurofins (ERF) Enzymatic Radiometric [Km ATP] KinaseProfiler LeadHunter Assay for human LYN Tyrosine Kinase).
Tyrosine-protein kinase Lyn (Homo sapiens), sequence (P07948 whole entry, looked up): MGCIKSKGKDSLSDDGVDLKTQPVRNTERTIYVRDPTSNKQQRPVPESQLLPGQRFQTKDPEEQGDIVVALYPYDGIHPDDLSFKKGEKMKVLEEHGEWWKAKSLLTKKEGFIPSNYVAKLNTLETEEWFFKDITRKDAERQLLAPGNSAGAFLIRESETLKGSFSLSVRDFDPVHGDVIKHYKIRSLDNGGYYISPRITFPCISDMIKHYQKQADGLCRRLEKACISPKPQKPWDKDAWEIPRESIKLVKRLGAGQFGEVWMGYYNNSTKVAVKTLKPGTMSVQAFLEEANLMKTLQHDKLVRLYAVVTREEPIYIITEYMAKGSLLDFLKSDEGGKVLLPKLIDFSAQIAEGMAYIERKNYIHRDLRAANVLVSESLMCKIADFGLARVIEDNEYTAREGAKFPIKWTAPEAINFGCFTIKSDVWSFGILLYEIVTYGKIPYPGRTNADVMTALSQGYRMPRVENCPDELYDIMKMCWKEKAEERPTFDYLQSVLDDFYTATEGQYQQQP
Method: ERF_FR_ENZ_hLYN is a biochemical, single-readout assay that uses extracted gene-proteins in a cell-free assay. Measurements were taken 0.5 hour after chemical dosing in a 96-well plate. See LYN (B) Human TK Kinase Enzymatic HTRF Assay [Km ATP], Cerep.ERF_FR_ENZ_hLYN is an assay component calculated from the ERF_FR_ENZ_hLYN assay. It is designed to measure enzyme activity using a type of enzyme reporter as detected by fluorescence intensity with HTRF technology.Data from the assay component ERF_FR_ENZ_hLYN was analyzed at the assay endpoint, ERF_FR_ENZ_hLYN, in the positive analysis fitting direction relative to DMSO as the negative control and baseline of activity. Using a type of enzyme reporter, loss-of-signal activity can be used to understand changes in enzymatic activity as they relate to gene LYN. To generalize the intended target to other relatable targets, this assay endpoint is annotated to the kinase intended target family, where the subfamily is non-receptor tyrosine kinase.
Lyn (h) is incubated with 50 mM Tris pH 7.5, 0.1 mM EGTA, 0.1 mM Na3VO4, 0.1% […], 0.1 mg/mL poly(Glu, Tyr) 4:1, 10 mM MgAcetate and [gamma-33P]-ATP (specific activity and concentration as required). The reaction is initiated by the addition of the Mg/ATP mix. After incubation for 40 minutes at room temperature, the reaction is stopped by the addition of phosphoric acid to a concentration of 0.5%. An aliquot of the reaction is then spotted onto a filter and washed four times for 4 minutes in 0.425% phosphoric acid and once in methanol prior to drying and scintillation counting.Compound should be supplied in 100% DMSO.We require a stock solution at a concentration of at least 50x higher than the Final Assay Concentration of your cpd. A 10mM stock is also acceptable.When ordering fewer than 60 kinase assays, we need 120uL of 50x concentrated stock. For more than 60 assays, we need 420 uL of 50xcc stock. Please apply the conversion if you provide 10mM stock solution or compounds in powder form (pre-weighed is required) From 50 cpds supplied as solids, the TAT will be extended.

AC50, active:
COc1cc(CCC(=O)CC(=O)CCc2ccc(O)c(OC)c2)ccc1O 2360 nM
O=C(/C=C/c1ccc(O)cc1)CC(=O)/C=C/c1ccc(O)cc1 2600 nM
COc1cc(/C=C/C(=O)CC(=O)/C=C/c2ccc(O)c(OC)c2)ccc1O 24.6 nM
